# Results reported in the supplement of paper PMC10849652.
# The full data set covers some 8,800 targets. This sample favours those with a hit. About 0.5% of all pairs of compound and target were hits. A number with no mark means an inactive call.
# Legend:
# Test in all cases: log2 fold change, soluble protein after heating vs DMSO (PISA); higher = thermal stabilisation; K562 lysate, 10 uM; active = over 0.2 and 3.5 SD of the protein, either way, in both replicates (recomputed)
# nilotinib = compound: Cc1cn(-c2cc(NC(=O)c3ccc(C)c(Nc4nccc(-c5cccnc5)n4)c3)cc(C(F)(F)F)c2)cn1 [nilotinib]
# How it was run: (§1)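 Dounce homogenisation of K562 pellets in PBS pH 7.4 with 1 mM MgCl2 produced a crude extract, used at 1 mg/mL protein. Exposure to 10 μM compound lasted 30 min, and aliquots were then heated for 3 min across 48°C-58°C, pooled and brought to 0.5% NP-40 at 4°C. The supernatant after 21,000xg for 90 min was quantified by TMTpro 16plex LC-MS/MS with channel sums equalised. Duplicate values are given as log-two fold change in thermal stability relative to solvent controls.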
# [1] = compound: Cc1nc(Nc2n[nH]c3c2CN(C(=O)N[C@H](CN(C)C)c2ccccc2)C3(C)C)c2sccc2n1
# How it was run: as §1
# dasatinib = compound: Cc1nc(Nc2ncc(C(=O)Nc3c(C)cccc3Cl)s2)cc(N2CCN(CCO)CC2)n1 [dasatinib]
# How it was run: as §1
# [2] = compound: Cc1ncc(-c2ccnc(Nc3ccc(S(C)(=O)=O)cc3)n2)n1C(C)C
# How it was run: as §1
# [3] = compound: Cn1cc(-c2ccc3c(c2)CCN3C(=O)Cc2cccc(C(F)(F)F)c2)c2c(N)ncnc21
# How it was run: as §1
# quisinostat = compound: Cn1cc(CNCC2CCN(c3ncc(C(=O)NO)cn3)CC2)c2ccccc21 [quisinostat]
# How it was run: as §1
# tipifarnib = compound: Cn1cncc1[C@@](N)(c1ccc(Cl)cc1)c1ccc2c(c1)c(-c1cccc(Cl)c1)cc(=O)n2C [tipifarnib]
# How it was run: as §1
# [4] = compound: NC(=O)Nc1cc(-c2cccc(F)c2)sc1C(=O)N[C@H]1CCCNC1
# How it was run: as §1
# [5] = compound: NC(=O)c1cnc(N[C@@H]2CCCC[C@@H]2N)nc1Nc1cccc(-n2nccn2)c1
# How it was run: as §1
# [6] = compound: NC1(c2ccc(-c3nc4ccn5c(=O)[nH]nc5c4cc3-c3ccccc3)cc2)CCC1
# How it was run: as §1
# [7] = compound: NCC(=O)Nc1ccc(-n2nc(C(F)(F)F)cc2-c2ccc3c(ccc4ccccc43)c2)cc1
# How it was run: as §1
# vorinostat = compound: O=C(CCCCCCC(=O)Nc1ccccc1)NO [vorinostat]
# How it was run: as §1
# silmitasertib = compound: O=C(O)c1ccc2c(c1)nc(Nc1cccc(Cl)c1)c1ccncc12 [silmitasertib]
# How it was run: as §1
# [8] = compound: O=C1NC(=O)C(c2cnc3ccccn23)=C1c1cn2c3c(cc(F)cc13)CN(C(=O)N1CCCCC1)CC2
# How it was run: as §1
# entospletinib = compound: c1cn2cc(-c3ccc4cn[nH]c4c3)nc(Nc3ccc(N4CCOCC4)cc3)c2n1 [entospletinib]
# How it was run: as §1
# Chain of UniProt Q9H3S7 (Q9H3S7 whole entry, looked up): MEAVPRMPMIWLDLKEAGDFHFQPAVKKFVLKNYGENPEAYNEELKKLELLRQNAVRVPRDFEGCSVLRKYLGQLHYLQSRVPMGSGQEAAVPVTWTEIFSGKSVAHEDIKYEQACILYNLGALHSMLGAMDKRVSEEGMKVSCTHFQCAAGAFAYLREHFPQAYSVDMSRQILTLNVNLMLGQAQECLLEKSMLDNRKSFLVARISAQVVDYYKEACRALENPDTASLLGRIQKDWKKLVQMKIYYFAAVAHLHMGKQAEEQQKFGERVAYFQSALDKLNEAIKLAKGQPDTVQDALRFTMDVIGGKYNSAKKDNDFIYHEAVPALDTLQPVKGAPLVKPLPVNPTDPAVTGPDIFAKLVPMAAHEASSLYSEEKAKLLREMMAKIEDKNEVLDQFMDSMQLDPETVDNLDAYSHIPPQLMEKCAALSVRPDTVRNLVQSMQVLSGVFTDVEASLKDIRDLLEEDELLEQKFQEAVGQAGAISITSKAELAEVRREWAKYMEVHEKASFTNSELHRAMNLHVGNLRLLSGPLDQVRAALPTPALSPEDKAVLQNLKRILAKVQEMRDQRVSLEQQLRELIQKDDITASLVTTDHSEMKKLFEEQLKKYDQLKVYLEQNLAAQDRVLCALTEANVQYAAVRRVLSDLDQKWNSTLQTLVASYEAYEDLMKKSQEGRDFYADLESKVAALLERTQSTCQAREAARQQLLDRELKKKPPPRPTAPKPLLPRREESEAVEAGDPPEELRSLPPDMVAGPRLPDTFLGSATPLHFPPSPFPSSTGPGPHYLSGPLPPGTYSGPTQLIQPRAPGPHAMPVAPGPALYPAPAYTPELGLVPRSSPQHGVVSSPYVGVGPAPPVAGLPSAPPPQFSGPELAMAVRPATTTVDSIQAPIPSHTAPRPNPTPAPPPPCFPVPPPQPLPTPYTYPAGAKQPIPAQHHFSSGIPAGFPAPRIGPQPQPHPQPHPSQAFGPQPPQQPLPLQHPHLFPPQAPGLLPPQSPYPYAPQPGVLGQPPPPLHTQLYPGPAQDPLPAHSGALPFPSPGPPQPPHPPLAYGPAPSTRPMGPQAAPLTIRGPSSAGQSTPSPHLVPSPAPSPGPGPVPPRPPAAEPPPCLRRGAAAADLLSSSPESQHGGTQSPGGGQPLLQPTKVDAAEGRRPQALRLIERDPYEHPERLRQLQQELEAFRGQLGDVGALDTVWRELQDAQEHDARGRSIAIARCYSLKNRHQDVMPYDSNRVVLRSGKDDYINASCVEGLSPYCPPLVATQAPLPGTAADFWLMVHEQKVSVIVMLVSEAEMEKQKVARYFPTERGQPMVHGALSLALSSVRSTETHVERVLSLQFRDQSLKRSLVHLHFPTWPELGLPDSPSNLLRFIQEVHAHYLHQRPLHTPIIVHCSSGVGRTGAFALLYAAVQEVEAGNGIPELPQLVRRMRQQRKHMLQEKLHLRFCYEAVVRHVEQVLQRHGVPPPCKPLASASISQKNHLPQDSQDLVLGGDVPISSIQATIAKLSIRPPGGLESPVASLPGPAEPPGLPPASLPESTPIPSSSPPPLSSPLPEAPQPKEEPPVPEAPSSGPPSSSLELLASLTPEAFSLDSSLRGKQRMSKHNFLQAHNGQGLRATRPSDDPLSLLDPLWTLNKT
# Chain of UniProt Q16512 (Q16512 whole entry, looked up): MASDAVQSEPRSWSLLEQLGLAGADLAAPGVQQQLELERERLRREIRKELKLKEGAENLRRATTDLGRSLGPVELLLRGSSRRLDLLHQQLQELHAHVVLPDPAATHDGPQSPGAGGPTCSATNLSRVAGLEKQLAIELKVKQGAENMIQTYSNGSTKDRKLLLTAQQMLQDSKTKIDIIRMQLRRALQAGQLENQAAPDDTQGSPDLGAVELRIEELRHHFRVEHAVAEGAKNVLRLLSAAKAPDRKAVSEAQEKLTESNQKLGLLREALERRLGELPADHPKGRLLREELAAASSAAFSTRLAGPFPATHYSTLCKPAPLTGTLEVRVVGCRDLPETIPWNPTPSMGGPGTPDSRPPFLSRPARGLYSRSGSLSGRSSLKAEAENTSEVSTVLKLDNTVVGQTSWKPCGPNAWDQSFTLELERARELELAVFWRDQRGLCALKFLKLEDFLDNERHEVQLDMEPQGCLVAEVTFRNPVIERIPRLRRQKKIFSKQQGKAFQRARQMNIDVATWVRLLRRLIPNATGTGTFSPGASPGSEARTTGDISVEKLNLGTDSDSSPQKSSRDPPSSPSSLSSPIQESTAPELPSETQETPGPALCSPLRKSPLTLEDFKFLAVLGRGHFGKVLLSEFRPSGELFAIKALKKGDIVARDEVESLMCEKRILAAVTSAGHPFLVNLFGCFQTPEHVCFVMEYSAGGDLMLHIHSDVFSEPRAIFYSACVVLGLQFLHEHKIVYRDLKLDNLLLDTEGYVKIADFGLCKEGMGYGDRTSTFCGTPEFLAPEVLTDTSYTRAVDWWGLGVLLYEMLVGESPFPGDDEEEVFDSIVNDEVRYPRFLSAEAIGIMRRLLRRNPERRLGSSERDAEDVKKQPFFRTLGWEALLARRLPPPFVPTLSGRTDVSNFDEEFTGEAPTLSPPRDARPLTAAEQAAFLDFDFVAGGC
# Chain of UniProt O00541 (O00541 whole entry, looked up): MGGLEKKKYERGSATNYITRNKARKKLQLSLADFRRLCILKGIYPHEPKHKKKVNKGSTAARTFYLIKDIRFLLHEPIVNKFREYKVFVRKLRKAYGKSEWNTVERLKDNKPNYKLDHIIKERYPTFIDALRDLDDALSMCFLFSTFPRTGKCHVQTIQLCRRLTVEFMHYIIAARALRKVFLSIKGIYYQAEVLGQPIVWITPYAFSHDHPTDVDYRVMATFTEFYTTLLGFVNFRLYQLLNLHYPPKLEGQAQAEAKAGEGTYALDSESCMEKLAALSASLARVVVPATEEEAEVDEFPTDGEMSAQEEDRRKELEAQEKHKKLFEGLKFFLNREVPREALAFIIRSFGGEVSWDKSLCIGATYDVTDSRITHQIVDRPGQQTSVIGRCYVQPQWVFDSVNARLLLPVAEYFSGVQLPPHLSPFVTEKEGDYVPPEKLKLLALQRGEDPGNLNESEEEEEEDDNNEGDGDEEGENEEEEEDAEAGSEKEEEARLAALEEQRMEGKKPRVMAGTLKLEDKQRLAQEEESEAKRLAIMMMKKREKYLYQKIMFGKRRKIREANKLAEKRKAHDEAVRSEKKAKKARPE
# Chain of UniProt P06454 (P06454 whole entry, looked up): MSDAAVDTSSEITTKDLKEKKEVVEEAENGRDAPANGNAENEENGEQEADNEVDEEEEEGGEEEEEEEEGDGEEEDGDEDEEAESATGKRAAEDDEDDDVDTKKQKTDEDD
# Chain of UniProt Q9UMR5 (Q9UMR5 whole entry, looked up): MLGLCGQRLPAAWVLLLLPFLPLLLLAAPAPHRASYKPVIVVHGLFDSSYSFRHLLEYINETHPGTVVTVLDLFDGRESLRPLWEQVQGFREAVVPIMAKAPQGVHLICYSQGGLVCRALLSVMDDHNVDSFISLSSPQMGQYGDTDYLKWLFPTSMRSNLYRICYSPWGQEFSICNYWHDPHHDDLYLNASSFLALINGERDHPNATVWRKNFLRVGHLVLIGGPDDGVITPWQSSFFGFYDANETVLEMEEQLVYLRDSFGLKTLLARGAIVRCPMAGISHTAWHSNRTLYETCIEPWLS
# Chain of UniProt P57721 (P57721 whole entry, looked up): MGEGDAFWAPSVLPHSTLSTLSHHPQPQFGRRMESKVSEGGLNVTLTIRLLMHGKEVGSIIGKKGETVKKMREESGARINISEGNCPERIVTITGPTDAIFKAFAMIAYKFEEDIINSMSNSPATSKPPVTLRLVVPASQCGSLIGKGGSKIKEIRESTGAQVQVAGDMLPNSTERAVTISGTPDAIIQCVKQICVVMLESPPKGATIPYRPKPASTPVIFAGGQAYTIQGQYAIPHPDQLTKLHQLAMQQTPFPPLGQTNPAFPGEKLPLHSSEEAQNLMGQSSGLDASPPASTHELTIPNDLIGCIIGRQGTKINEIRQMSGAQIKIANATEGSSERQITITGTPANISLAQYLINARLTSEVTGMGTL
# Chain of UniProt Q8N4L2 (Q8N4L2 whole entry, looked up): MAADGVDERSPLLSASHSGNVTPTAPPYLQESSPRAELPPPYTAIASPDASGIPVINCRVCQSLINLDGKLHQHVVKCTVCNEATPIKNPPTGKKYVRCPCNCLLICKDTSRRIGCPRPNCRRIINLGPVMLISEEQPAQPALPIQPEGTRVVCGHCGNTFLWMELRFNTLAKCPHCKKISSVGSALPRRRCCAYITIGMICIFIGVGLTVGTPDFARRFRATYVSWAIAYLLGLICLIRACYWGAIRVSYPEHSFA
# Chain of UniProt Q96CD2 (Q96CD2 whole entry, looked up): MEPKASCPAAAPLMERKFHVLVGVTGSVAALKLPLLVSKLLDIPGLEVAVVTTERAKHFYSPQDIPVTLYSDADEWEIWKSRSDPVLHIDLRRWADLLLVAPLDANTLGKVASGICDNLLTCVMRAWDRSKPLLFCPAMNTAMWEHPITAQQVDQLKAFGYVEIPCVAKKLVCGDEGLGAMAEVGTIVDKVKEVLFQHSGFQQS
# Chain of UniProt P78356 (P78356 whole entry, looked up): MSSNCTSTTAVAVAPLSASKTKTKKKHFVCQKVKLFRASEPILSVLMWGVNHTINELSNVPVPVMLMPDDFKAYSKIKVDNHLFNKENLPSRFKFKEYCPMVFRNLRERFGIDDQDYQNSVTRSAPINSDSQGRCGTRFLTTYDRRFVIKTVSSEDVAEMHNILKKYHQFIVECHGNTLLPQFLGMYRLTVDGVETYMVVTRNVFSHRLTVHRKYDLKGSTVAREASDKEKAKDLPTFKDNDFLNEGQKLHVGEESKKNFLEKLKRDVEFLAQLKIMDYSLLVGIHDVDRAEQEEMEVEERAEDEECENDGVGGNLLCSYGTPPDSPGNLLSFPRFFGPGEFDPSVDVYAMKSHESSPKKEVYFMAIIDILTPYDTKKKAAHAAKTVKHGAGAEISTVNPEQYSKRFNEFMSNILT
# Chain of UniProt Q9UHV9 (Q9UHV9 whole entry, looked up): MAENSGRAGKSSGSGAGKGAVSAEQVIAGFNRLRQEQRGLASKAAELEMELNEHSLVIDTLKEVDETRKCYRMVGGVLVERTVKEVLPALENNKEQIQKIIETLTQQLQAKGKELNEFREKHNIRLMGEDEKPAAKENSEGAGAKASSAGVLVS
Target,log2 fold change (nilotinib),log2 fold change [1],log2 fold change (dasatinib),log2 fold change [2],log2 fold change [3],log2 fold change (quisinostat),log2 fold change (tipifarnib),log2 fold change [4],log2 fold change [5],log2 fold change [6],log2 fold change [7],log2 fold change (vorinostat),log2 fold change (silmitasertib),log2 fold change [8],log2 fold change (entospletinib)
PFDN2 (UniProt Q9UHV9),-0.011,0.013,0.008,-0.045,-0.019,0.037,0,-0.018,-0.028,0.053,-0.049,0.098,0.015,-0.068,0.007
PPME1 isoform 4 (UniProt Q9Y570),0.01,-0.053,-0.008,-0.025,-0.003,0.018,0.01,-0.03,-0.016,0.041,-0.02,-0.03,0.013,0.005,0.031
PIP4K2B (UniProt P78356),0.032,0.024,0.151,0.093,0.008,-0.017,-0.007,0,0.002,-0.034,0.005,0.074,0.221,0.073,-0.013
PCBP3 (UniProt P57721),0.015,-0.022,-0.005,0.018,-0.025,-0.004,0,-0.023,-0.014,0.012,0.016,-0.371 (active),0.001,-0.001,0.016
PES1 (UniProt O00541),-0.004,0.006,0.016,-0.034,0.001,-0.067,0.001,0.026,0.015,-0.047,0.03,-0.193,0.037,0.014,-0.015
PKN1 isoform 2 (UniProt Q16512),-0.014,-0.098,-0.14,-0.002,0,0.102,0.009,-0.128,-0.054,-0.004,0.002,-0.131,-0.012,-0.138,-0.009
PUS1 (UniProt Q9Y606),0.005,-0.042,-0.01,0.01,0.018,-0.058,0.018,0.043,0.036,-0.023,0.04,-0.321 (active),0.041,-0.013,-0.022
PFKP (UniProt Q01813),0.026,-0.014,0.012,0.003,0.009,0.024,0.016,0,-0.008,-0.004,0.004,0.009,0.008,0.03,0.049
PTPN23 (UniProt Q9H3S7),-0.003,-0.029,-0.034,-0.002,0.01,0.002,0,0.024,0.025,0.005,-0.011,-0.266 (active),-0.007,0,0.009
PYURF (UniProt Q96I23),-0.03,0.051,0.002,0.004,0.048,0.011,-0.009,-0.075,-0.064,-0.006,-0.346 (active),-0.007,-0.001,-0.055,-0.048
PPP2R5C isoform 5 (UniProt Q13362),0.016,0.003,-0.053,0.022,-0.005,0.016,0.074,0.032,0.059,-0.019,0.002,0.049,0.019,0.022,0.011
PIP4P2 (UniProt Q8N4L2),0.287 (active),-0.073,-0.171,-0.015,-0.048,0.035,-0.148,-0.016,0.121,-0.007,0.004,0.029,0.034,0.034,-0.05
PRKCSH (UniProt K7ELL7),-0.013,-0.163,0.014,0.125,-0.015,0.04,0.024,0.024,-0.032,-0.031,0.132,0.109,0.016,0.016,-0.097
PPP2CA (UniProt P67775),-0.009,0.037,0.017,0.009,0.057,0.185,0.024,-0.093,-0.008,0.023,-0.079,0.076,-0.021,-0.004,0
PIGO (UniProt Q8TEQ8),-0.019,0.055,-0.032,-0.19,0.079,-0.119,0.013,0.301,0.059,0.041,-0.156,0.15,0.18,0.121,-0.015
PHKA2 (UniProt P46019),0.005,0.163,-0.05,0.019,-0.028,-0.148,0.015,0.302 (active),0.001,-0.037,0.017,-0.29 (active),0.105,-0.048,-0.012
PYCR2 (UniProt Q96C36),0.03,-0.027,0.011,-0.007,-0.005,0.073,-0.015,-0.021,0.007,0.018,0.002,0.1,-0.008,0.015,0
PTMA (UniProt P06454),0.008,-0.046,0.056,0.019,-0.025,0.047,0.045,0.017,0.032,-0.006,-0.002,0.093,-0.036,0.023,-0.025
PRKD2 isoform 3 (UniProt Q9BZL6),0.079,-0.229,0.028,-0.054,0.04,-0.046,0.069,-0.115,0.06,-0.01,-0.043,-0.326 (active),0.051,0.088,0.052
PPT2 isoform 3 (UniProt Q9UMR5),0.01,-0.019,0.006,-0.019,0.025,-0.004,-0.025,0.032,0.002,0.02,0.055,0.398 (active),0.034,-0.018,-0.006
PPCDC (UniProt Q96CD2),-0.002,-0.014,-0.06,-0.017,-0.04,-0.015,0.022,0.013,0,0.047,0.001,-0.002,0.071,-0.015,0.002
